Measured values reported in PubChem BioAssay AID588345 (Broad Institute, 2011).
About 850 (65%) of roughly 1,300 compounds were called active. Inconclusive results (about 1%) are left out. The rule behind the calls is not given here. The set was probably picked from earlier hits. Only a sample is shown. Entries with a potency or affinity are not part of this list.

biological target: Dual specificity tyrosine-phosphorylation-regulated kinase 1A (Rattus norvegicus) (UniProt Q63470); test: Dyrk1A enzyme activity inhibition – biochemical, cherry-pick, plate reader, 2124-01, dose response (AID 588345); details: Dyrk1A kinase biochemical assay; series mostly up to 12 µM

outcome, inactive:
Cc1cccc(-n2nc3c(c2NC(=O)CCC2CCCCC2)CS(=O)C3)c1C (stereo not given)
Cc1noc(NS(=O)(=O)c2ccc(N/C=C\C(=O)c3ccc(Br)cc3)cc2)c1C
COc1ccc(C(=O)Nc2nc3ccccc3[nH]2)cc1S(=O)(=O)N1CCOCC1
C=CCN1C(=O)/C(=C/c2ccccc2)S/C1=N/c1nccs1
CC(C)(C)NC(=O)C(=O)NC(=O)c1c(F)cccc1Cl
O=C(c1ccc2c(c1)OCCCO2)N1CCCCC1
CC(NC(=O)COC(=O)c1ccc([N+](=O)[O-])s1)c1ccccc1 (stereo not given)
C=CCOC(=O)C1=C(C)NC(=O)NC1c1ccc(Cl)cc1 (stereo not given)
CCOC(=O)C1=C(C)OC(N)=C(C#N)C1c1cc2c(cc1Br)OCO2 (stereo not given)
COC(=O)c1nn(-c2ccc3c(c2)OCO3)cc1O
C=CCc1ccc(OCCOc2ccc(/C=N/n3cnnc3)cc2OCC)c(OC)c1
Cc1ccccc1C(=O)N1CCN(c2ccc(NC(=O)c3cccc(OC(C)C)c3)cc2)CC1
O=C(Nc1ccc(Cl)cc1)c1csc(-c2ccncc2)n1
O=C(Nc1ccc(F)cc1F)c1csc(-c2ccncc2)n1
c1ccc(-c2nnc3sc(Cc4cccs4)nn23)cc1
COC(=O)[C@]1(CC(C)C)N[C@H](c2ccc(-c3cccc(Cl)c3)cc2)[C@@H]2C(=O)N(C)C(=O)[C@@H]21
Cc1cccc(CNc2ncnc3ccc(-c4ccoc4)cc23)c1
CN(C)/C=C1/Oc2c(ccc3ccccc23)C1=O
COc1cc(-c2cn(S(=O)(=O)c3cccc4nsnc34)nc2N)cc(OC)c1OC
CCn1c2ccccc2c2cc(/C=N/O)ccc21
Cc1ccccc1NC(=O)CSc1[nH]c(=O)cc(C)c1C#N
CCN1CCN(Cc2ccc(NC(=O)c3ccc(C)c(NC(=O)c4csc(-c5ccncc5)n4)c3)cc2C(F)(F)F)CC1
Cn1c(-c2ccccc2)c(C=O)c2ccccc21
Cc1ccc(S(=O)(=O)/N=C2\C=C(Nc3cccc(C(=O)O)c3)C(=O)c3ccccc32)c(C)c1
Cc1ccccc1NC(=O)C1CCCN1S(=O)(=O)c1ccc2c(c1)n(C)c(=O)c(=O)n2C (stereo not given)
CCOC(=O)C[C@H]1c2cc(C(F)(F)F)ccc2S(=O)(=O)N1C(C)C
COc1ccc(-c2nn(-c3ccccc3)cc2CO)cc1
Cc1nc2c(c3c1[nH]c1ccccc13)C(=O)CC(C)(C)C2
CN(C)S(=O)(=O)c1ccc(Cl)c(C(=O)Nc2cccc3ncccc23)c1
OCC[C@@H]1C[C@H](O)[C@@H](O)[C@@]2(CCc3ccccc3CO2)O1
CC(=O)c1cccc(NC(=O)Nc2cccs2)c1
COC(=O)c1cc(NC(=O)Nc2cccc(Cl)c2)ccc1Cl
COc1ccc(S(=O)(=O)N(C)C[C@H]2Oc3ccc(NS(=O)(=O)c4cccs4)cc3CC(=O)N([C@H](C)CO)C[C@H]2C)cc1
CCOc1ccc(C2CC(c3cccc(OC)c3)Nc3nc(N)nn32)cc1 (stereo not given)
N#C/C(=C\c1ccc(O)c(O)c1)C(=O)NCCc1ccccc1
COc1cccc(C(=O)c2sc(NC(C)C)nc2N)c1
O=C1CC(c2ccc(S(=O)(=O)NC3CC3)cc2)CN1 (stereo not given)
CNC(=O)c1cc2c(s1)-c1ccccc1CC2
Cn1c2ccccc2c2cc(/C=N/NC(=O)c3cc(O)ccc3O)ccc21
Cc1ccnc(NC(=O)c2cccc(S(=O)(=O)N3CCN(c4ccccc4)CC3)c2)c1
COc1ccc(-n2c(Cn3c(=O)sc4ccccc43)nnc2SCC(=O)N2CCOCC2)cc1
c1ccc(-c2csc3nnc(SCc4ccc5c(c4)OCO5)n23)cc1
COc1ccc2c(c1)C(=NN)c1cc(OC)ccc1-2
CC(C)NC(=O)Nc1cccc2c1O[C@H](CN(C)C(=O)NC1CCCCC1)[C@H](C)CN([C@H](C)CO)C2=O
CC(C)C[C@H]1COCCS(=O)(=O)N1Cc1cccc(Cl)c1
CC(=O)C1C(c2ccc(Cl)cc2)NC(=O)NC1(O)C(F)(F)F (stereo not given)
Cn1c(C(=O)N2CCCC2)cc2c(=O)n(C)c3ccccc3c21
Fc1ccc(-c2nnc3sc(C4COc5ccccc5O4)nn23)cc1 (stereo not given)
NC(=O)c1cc2ccccc2oc1=NCc1ccccc1
Nc1c(C(=O)NCc2ccccc2)nnn1Cc1ccccc1
S=c1[nH]cc(-c2ccc(Cl)cc2)n1Cc1ccccc1
C=C(C)Cn1c(N2CCN(CC)CC2)nc2c1c(=O)[nH]c(=O)n2C
COCCCn1c(SCC(=O)NC2CCCCC2)nnc1-c1ccncc1
CCNc1nc(N)nc(-c2cc(Cl)ccc2O)n1
Nc1nc(N)nc(-c2ccc(Cl)c(Cl)c2)n1
Cc1cccc(NC(=O)c2cnc3sccn3c2=O)n1
O=C(Nc1ccc(Cl)c(Cl)c1)OCc1cnc(Cl)s1
Cc1cc(O)c2c(c1)C(=O)c1cc(O)cc(O)c1C2=O
CC1CCN(c2ncnc3nc[nH]c23)CC1
O=C(c1cccc2c1-c1ccccc1/C2=N/O)N1CCCCC1
NC(=O)N/N=C1\c2ccccc2-c2c(C(N)=O)cccc21
CCOC(=O)c1cnc2ccc(C)cc2c1Nc1ccc(N2CCOCC2)cc1
N#Cc1c(=O)c2nc(NCCCO)ncc2n2c(=O)c3ccccc3[nH]c12
O=C(NNC1=C(C(=O)C(F)(F)F)CCC1)c1ccccc1O
c1csc(CNc2ncnc3ccc(-c4ccoc4)cc23)c1
N#CCSc1nc(Nc2ccc3c(c2)OCO3)c2ccccc2n1
c1cncc(-c2nc(NCc3ccco3)c3ccccc3n2)c1
CC(Nc1nc(-c2cccnc2)nc2ccccc12)c1ccc(F)cc1 (stereo not given)
Cc1nnc2c3ccccc3c(-c3cccs3)nn12
CCN(CC)CCCNC(=O)c1cc2c(=O)n(C)c3ccccc3c2n1C
CCCn1c2ccccc2c2cn[nH]c(=O)c21
O=C(NCCc1ccccc1)C1CCN(S(=O)(=O)c2ccc(Br)s2)CC1
N#Cc1nc(-c2ccccc2Cl)oc1NCC1CCCO1 (stereo not given)
COc1ccc(C(=O)N2CCN(c3c(C)cccc3C)CC2)cc1OC
C=CCNC(=S)Nc1ccc2cn[nH]c2c1
Cc1ccc(CCNC(=O)C2CCN(S(=O)(=O)c3cccc4nonc34)CC2)cc1
CCN(CC)c1ccc(NC(=O)CCc2nnc3ccc(N4CCCCC4)nn23)c(C)c1
NS(=O)(=O)c1ccc(-c2ccc(/C=C3\SC(=O)NC3=O)o2)cc1
Cc1ccc(C(=O)c2coc3ccc(OCC(=O)O)cc23)cc1
Cc1c(O)ccc2c(CN(C)Cc3ccccc3)cc(=O)oc12
Cc1cccc(C)c1OCCOC(=O)c1n[nH]c2ccccc12
CCOCCOc1nc2c(c(=O)n(C)c(=O)n2C)n1Cc1ccc(C)cc1
Cc1ccc(-c2csc3ncnc(SCC(=O)O)c23)cc1
O=C(O)CSc1ncnc2scc(-c3ccccc3)c12
O=C1C(Cl)=C(N2CCC(C(=O)O)CC2)C(=O)c2ccccc21
CCc1cc(-c2[nH]ncc2-c2ccc3c(c2)OCO3)c(O)cc1O
COc1ccc(-c2nc(N)ncc2-c2ccccc2OC)c(O)c1
CCCCCCCCN1[C@@H](CC(=O)OC)c2cc(C(F)(F)F)ccc2S1(=O)=O
C/C(=N/NC(=O)c1ccc(Br)s1)c1cccnc1
O=C(Nc1cccc(-c2nn[nH]n2)c1)c1csc2c1CCCC2
CCc1ccc(C(=O)Nc2cccc(-c3nn[nH]n3)c2)s1
Cc1cccc(NC(=S)NNC(=O)c2csc3c2CCC(C)C3)c1 (stereo not given)
C/C(=C/c1oc2ccc(O)cc2c1[N+](=O)[O-])N(C)C
CCC(C)[C@H]1CNCCN1CCc1cccc2ccccc12 (stereo not given in full)
Cc1cccc(NC(=O)C2NC(=O)CC2c2ccccc2)c1C (stereo not given)
COc1ccc(-n2nc(C)cc2Nc2ccccc2C(=O)O)cc1
CCOC(=O)c1nnc(-c2ccc(C)cc2)nc1Sc1ccc(Cl)cc1
O=C(O)c1[nH]c2ccc([N+](=O)[O-])cc2c1-c1ccccc1
COCCNc1cc(C)nc2c(-c3ccccc3OC)c(C)nn12
CC(=O)Nc1cccc(C(=O)OCC(=O)c2ccc3c(c2)OCO3)c1
Cc1c(Br)c(=O)oc2c(Br)c(O)ccc12
Oc1ccc(-c2csc(Nc3cccnc3)n2)cc1
Clc1cccc(Cc2nn[nH]n2)c1
CCOCCCNC(=O)/C(C#N)=C/c1cc(Br)c(O)c(Br)c1
N#Cc1c(N)nc2c3c(sc(=N)c2c1N)NC(=O)CC3c1c(F)cccc1Cl (stereo not given)
COc1ccc2c(C#CCCO)c(-c3ccc(S(C)(=O)=O)cc3)sc2c1
O=C(CSc1nc(-c2ccco2)cc(C(F)(F)F)n1)NCCCn1ccnc1
Nc1ccc(-c2ccc(C(=O)O)s2)cn1
CSc1nc(SCC(N)=O)c2c3c(sc2n1)CN(C)CC3
COc1ccc(C(=O)N(Cc2nc(-c3ccc(C)cc3)no2)C(C)C)cc1OC
CCc1n[nH]c(=S)n1/N=C/c1c[nH]c2ccc(Br)cc12
COc1cccc(-c2nnc3sc(C4CCCCC4)nn23)c1
O=c1nc2n(c3sc4c(c13)CCCC4)C(CBr)CS2 (stereo not given)
Oc1cc(-c2ccncc2)cc2cccnc12
Cc1ccccc1C(=O)NNC(=O)CCCCC(=O)NNC(=O)c1ccccc1C
Cc1ccc(-c2cc(O)cc3sc(=O)oc23)cc1C
O=c1cc(-c2ccccc2)c2c(O)cc(O)cc2o1
O=C1C=C(c2ccc3c(c2)OCO3)CCC1
CC(=O)Nc1nc(-c2ccc3c(c2)OCO3)cs1
CCCN1CCN(c2ncnc3scc(C4COc5ccccc5O4)c23)CC1 (stereo not given)
